Source: PubChem
SKKanGAS inh – blocks kanamycin growth of S. pyogenes SKKanGAS strain; BacTiter-Glo, 6 h; inhibition, % at 7.5 µM; 300,000 compounds, 1.3% hits;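 active = mean replicate score, as percent of positive control median, at least 50; inconclusive = mean below 50 but one replicate at or above 50; inactive = mean and every replicate below 50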;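 also: strain carries kanamycin resistance gene driven by streptokinase promoter and grows in 40 µg/ml kanamycin; loss of luminescence reflects streptokinase promoter inhibition or plain growth inhibition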
Rtt109 Vps75 – blocks Candida albicans Rtt109/Vps75 acetyltransferase activity; Q5AAJ8; purified Rtt109/Vps75, ThioGlo CoA-SH fluorescence, 4 h; inhibition, % at 34.9 µM; 330,000 compounds, 0.16% hits; AID 540336;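 active = inhibition of at least 50% in every replicate; inconclusive = best replicate reaches 50% inhibition but some replicates fall short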
Target sequence (Q5AAJ8 whole entry, looked up): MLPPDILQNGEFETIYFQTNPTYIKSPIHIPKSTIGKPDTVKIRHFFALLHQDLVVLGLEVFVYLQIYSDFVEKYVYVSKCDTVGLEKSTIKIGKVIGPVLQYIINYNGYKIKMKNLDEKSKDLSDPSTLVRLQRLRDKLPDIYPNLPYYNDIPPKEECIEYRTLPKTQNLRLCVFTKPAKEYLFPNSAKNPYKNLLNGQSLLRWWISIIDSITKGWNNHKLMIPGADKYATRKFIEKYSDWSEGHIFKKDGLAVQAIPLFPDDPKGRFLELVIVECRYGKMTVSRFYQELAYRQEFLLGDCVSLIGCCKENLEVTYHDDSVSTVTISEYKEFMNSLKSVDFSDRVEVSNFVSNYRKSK
Platelet DG rel – platelet dense granule release activity; human platelet-rich plasma, SFLLRN dense granule ATP release, luminescence; inhibition, %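 (compounds screened at 7.5 µM in platelet-rich plasma)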; 300,000 compounds, 0.22% hits; AID 1663;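 active = mean replicate score, as percent of positive control, at or above 50; inconclusive = mean below 50 but at least one replicate at or above 50; inactive = mean and every replicate below 50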
TPT1 inh – C. albicans TPT1 enzyme inhibition. recombinant caTPT1, FP RNA substrate dephosphorylation. inhibition, % at 5 µM. 300,000 compounds, 0.81% hits;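 active = inhibition above the mean of all tested compounds plus 3 SD, set per screening campaign, cut at about 24% in these data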
PHOSPHO1 block – inhibitors of human PHOSPHO1 phosphatase; Q8TCT1; recombinant PHOSPHO1, absorbance phosphatase assay; inhibition, % at 13.3 µM; 290,000 compounds, 1.1% hits; AID 1565; in the data active = inhibition above about 60%
Target sequence (Q8TCT1 whole entry, looked up): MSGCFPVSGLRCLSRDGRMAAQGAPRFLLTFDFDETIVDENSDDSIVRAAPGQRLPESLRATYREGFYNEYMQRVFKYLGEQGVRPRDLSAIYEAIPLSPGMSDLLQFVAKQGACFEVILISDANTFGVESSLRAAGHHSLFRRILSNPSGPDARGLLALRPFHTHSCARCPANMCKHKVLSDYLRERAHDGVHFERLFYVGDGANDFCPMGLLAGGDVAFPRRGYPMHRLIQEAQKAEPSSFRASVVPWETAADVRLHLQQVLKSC
WT yeast gro inh – growth inhibition of WT yeast, mitochondrial fusion screen. 190,000 compounds, 2.1% hits. inhibition, % at 10 µM. AID 1362. mitochondrial fusion phenotypic screen, WT strain; in the data active = inhibition above about 58%; tested in S. cerevisiae
Large screens that a line does not name were inactive. The list is not random: actives were taken first. Their share in the collection is about 3.9%.

COC(=O)C1=C(c2ccc(S(C)(=O)=O)cc2)C[C@@H]2CC[C@H]1N2C(=O)N1CCC(O)CC1	none (no result: PHOSPHO1 block, WT yeast gro inh)
C=C(CO)CC1CC(O)[C@]2(C)OC3CC4OC5C[C@]6(C)O[C@]7(C)CCC8OC9C[C@]%10(C)OC%11C(C)=CC(=O)OC%11CC%10OC9C[C@@H](C)C8OC7CC6O[C@]5(C)C/C=C\C4OC3CC2O1 (stereo partly specified)	none
C=CCn1c(O)c(C(C)=Nc2ccc(N(CC)CC)cc2)c(=O)[nH]c1=O	SKKanGAS inh 76
CC(C)c1ccc(-n2c(O)c(C=NCCN3CCNCC3)c(=O)[nH]c2=S)cc1	none (no result: WT yeast gro inh)
COc1ccc(-n2c(C)nc3ccccc3c2=O)c([N+](=O)[O-])c1	none (no result: WT yeast gro inh)
CC(=O)c1ccc(OCC(=O)N2CCCC(N(C)Cc3ccccc3)C2)cc1 (stereo unspecified)	none (no result: WT yeast gro inh)
O=C1NC(=O)[C@]2(Cc3ccccc3N3CCN(c4ccccc4)CC32)C(=O)N1Cc1ccccc1 (stereo partly specified)	PHOSPHO1 block 72
N[C@@H](Cc1c[nH]c2ccccc12)c1nnc(SCc2ccc(F)cc2)o1	PHOSPHO1 block 62 (no result: TPT1 inh)
CCCCn1c(O)c(C(CC)=Nc2ccc(OCC)cc2)c(=O)[nH]c1=O	SKKanGAS inh 55
COc1cccc(NP(=O)(Oc2ccc(Cl)cc2)Oc2ccc(Cl)cc2)c1	SKKanGAS inh 56, WT yeast gro inh 63
O=P(Nc1ccccc1)(Nc1ccccc1)Oc1ccc(Cl)cc1	none
CC(=O)Nc1ccc(OC(=O)N(C)c2ccc(C)cc2)cc1	none (no result: WT yeast gro inh)
NC(Cc1cc(O)c(O)cc1O)C(=O)O (stereo unspecified)	TPT1 inh 31 (no result: SKKanGAS inh, Rtt109 Vps75, Platelet DG rel, PHOSPHO1 block, WT yeast gro inh)
Brc1ccc2c(c1)C(OC1CN3CCC1CC3)c1ccccc1CS2 (stereo unspecified)	WT yeast gro inh 82
CCCNC(=O)N1[C@H]2CC[C@@H]1C(C(=O)OC)=C(c1ccc3ccccc3c1)C2	none (no result: SKKanGAS inh, Platelet DG rel, TPT1 inh, PHOSPHO1 block, WT yeast gro inh)
C=C(C)CSc1nnc([C@@H](N)Cc2c[nH]c3ccccc23)o1	PHOSPHO1 block 89
NC1=NC(c2cccnc2)n2c(nc3ccccc32)N1 (stereo unspecified)	none (no result: Rtt109 Vps75, WT yeast gro inh)
CCOC(=O)c1c(-n2c(C)cc(C=C3C(=O)NC(=S)NC3=O)c2C)sc2c1CCCC2	WT yeast gro inh 78
CC(=O)c1ccc2c(c1)C1C(Cl)C(Sc3ccccc3[N+](=O)[O-])CC1C(C(=O)O)N2 (stereo unspecified)	none (no result: SKKanGAS inh, Platelet DG rel)
C[N+]12CCC(CC1)C(C#N)(N1CCOCC1)C2 (stereo unspecified)	PHOSPHO1 block 101
Cc1cccc(N2C(=O)NC(=O)/C(=C\c3cnc(-c4ccccc4)nc3)C2=O)c1	none
COC(=O)C1=C(c2cccc(NC(C)=O)c2)C[C@@H]2CC[C@H]1N2C	none (no result: SKKanGAS inh, Platelet DG rel, TPT1 inh, PHOSPHO1 block, WT yeast gro inh)
C/C1=C\[C@@H](C)C/C=C/[C@H]2[C@@H]3O[C@]3(C)[C@@H](C)[C@H]3[C@H](Cc4c[nH]c5ccccc45)NC(=O)[C@]32C(=O)/C=C/C(=O)[C@@H]1O	WT yeast gro inh 71
Oc1c(Br)cc(Br)cc1Oc1ccc(Br)cc1Br	SKKanGAS inh 107 (no result: Rtt109 Vps75)
O=C1NC(=O)[C@]2(Cc3ccccc3N3CCN(c4ccccc4)CC32)C(=O)N1c1ccccc1 (stereo partly specified)	none
Cc1ccccc1CN1Cc2cnnn2-c2ccccc2C1C#N (stereo unspecified)	none (no result: SKKanGAS inh, Platelet DG rel, TPT1 inh, PHOSPHO1 block, WT yeast gro inh)
O=c1[nH]c(=S)n(CCC2=CCCCC2)c(O)c1C=NC1CCN(Cc2ccccc2)CC1	WT yeast gro inh 78
COc1ccc(Cn2c(O)c(/C=N/NC(=O)c3ccccc3O)c(=O)[nH]c2=O)cc1	none
CC(C)=CCSc1nnc([C@@H](N)Cc2c[nH]c3ccccc23)o1	none
CCOC(=O)c1c(C)n(Cc2ccccc2)c2ccc(OCC(O)Cn3nc(C)cc3C)cc12 (stereo unspecified)	WT yeast gro inh 66 (no result: SKKanGAS inh, Platelet DG rel)
CCCCCCC(=O)N/N=C/c1c(O)n(CCc2ccccc2)c(=O)[nH]c1=O	SKKanGAS inh 86 (no result: Platelet DG rel, WT yeast gro inh)
CN(C)CCN(C(=O)COc1ccc(Cl)cc1)c1nc2cc3c(cc2s1)OCO3	PHOSPHO1 block 63 (no result: WT yeast gro inh)
CN1C(=O)NC(=O)[C@]2(Cc3ccccc3N3CCN(c4ccccc4)CC32)C1=O (stereo partly specified)	PHOSPHO1 block 65
C[N+](C)(N)CCOC(=O)C(O)(c1ccccc1)C1CCCCC1 (stereo unspecified)	none (no result: PHOSPHO1 block, WT yeast gro inh)
C=CCn1c(O)c(C(CC)=Nc2ccc(NC(C)=O)cc2)c(=O)[nH]c1=O	none (no result: WT yeast gro inh)
C=CCN1C(=O)/C(=C/c2cccs2)C(=O)NC1=S	none
O=C(N/N=C/c1c(O)n(CCc2ccc(F)cc2)c(=O)[nH]c1=O)c1ccccc1	none (no result: Rtt109 Vps75, WT yeast gro inh)
COc1cccc(-n2c(/C=C/c3ccccn3)nc3ccccc3c2=O)c1	none (no result: TPT1 inh, WT yeast gro inh)
O=C(N/N=C/c1c(O)n(Cc2ccc(F)cc2)c(=O)[nH]c1=O)c1ccccc1O	SKKanGAS inh 97
CCOC(=O)/C(CCCN(CC)CC)=N\O	PHOSPHO1 block 95
N[C@@H](Cc1c[nH]c2ccccc12)c1nnc(SCc2ccc(Cl)cc2)o1	Rtt109 Vps75 inconclusive, WT yeast gro inh 62
O=c1[nH]c(O)c(/C=C2\C=Nc3ccc(OCc4ccccc4)cc32)c(=O)[nH]1	none (no result: WT yeast gro inh)
O=C(N/N=C/c1c(O)n(Cc2ccccc2)c(=O)[nH]c1=O)c1ccccc1O	SKKanGAS inh 84
C=CCn1c(O)c(C(CC)=Nc2ccc(N(CC)CC)cc2)c(=O)[nH]c1=O	SKKanGAS inh 101
CC(=NNC(=S)N1CC2CCC(CC2)C1)c1nccs1	none (no result: SKKanGAS inh, Platelet DG rel, TPT1 inh, PHOSPHO1 block, WT yeast gro inh)
CNC(C(=O)c1ccccc1)C(OC)c1ccccc1 (stereo unspecified)	WT yeast gro inh 80
OCC1CO1 (stereo unspecified)	none (no result: SKKanGAS inh, Platelet DG rel, TPT1 inh, PHOSPHO1 block, WT yeast gro inh)
CC(=O)Nc1ccc(OC(=O)N(C)c2ccccc2)cc1	Platelet DG rel 53
COC(=O)C1=C(c2ccc(C(C)=O)cc2)C[C@@H]2CC[C@H]1N2C(=O)NCc1ccc2c(c1)OCO2	none (no result: SKKanGAS inh, Platelet DG rel, TPT1 inh, PHOSPHO1 block, WT yeast gro inh)
C=C(C=O)CC1CC(O)[C@]2(C)OC3CC4OC5C[C@]6(C)O[C@]7(C)CCC8OC9C[C@]%10(C)OC%11C(C)=CC(=O)OC%11CC%10OC9C[C@@H](C)C8OC7CC6O[C@]5(C)CC5OC5C4OC3CC2O1 (stereo partly specified)	WT yeast gro inh 82
OC12ONC(c3ccccn3)C1N1CCC2CC1 (stereo unspecified)	none (no result: Rtt109 Vps75)
CSc1nnc(C2CCNCC2)n1C	WT yeast gro inh 65
O=C(O)c1cccc2c1NC(C(=O)O)C1CC(Sc3ccccc3[N+](=O)[O-])C(Cl)C21 (stereo unspecified)	Rtt109 Vps75 60, PHOSPHO1 block 62 (no result: SKKanGAS inh, Platelet DG rel)
CCOC(=O)c1c(C)n(Cc2ccccc2)c2ccc(OCC(O)Cn3nc(C)nc3C)cc12 (stereo unspecified)	none
O=[N+]([O-])/C=C1/NCCN1Cc1ccc(Cl)nc1	none
CC12CCC(=O)CC1CCC1C2C(=O)CC2(C)C1CCC2(C)O (stereo unspecified)	none (no result: SKKanGAS inh, Platelet DG rel, TPT1 inh, PHOSPHO1 block, WT yeast gro inh)
